Experimental data published in PubChem BioAssay (EPA / NIEHS).
Results filed as inconclusive are left out. Active and inactive are the calls of the source. How the source made its calls, unless noted: active means hit-call score of the fitted dose curve at least 0.9, where 1 is the maximum; inactive means score below 0.9.

Legend:
[1] = ACEA_ER_80hr: ACEA Biosciences xCELLigence Real-Time Cell Analysis on Estrogen Receptor Agonism for Proliferation (AID 2282667; active means hit-call score of the fitted dose curve at least 0.9, where 1 is the maximum); details: T47D proliferation, impedance (xCELLigence), 80 h
Procedure, shortened: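 Cell-growth kinetics were measured by impedance in T47D cells treated continuously with compound (top 100 uM final, 1:4 steps, 8 points). Activity at 80 h was scored as signal gain over the DMSO baseline.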

[2] = APR_HepG2_CellCycleArrest_24hr: Apredica 24-hour HepG2 Assay for Cell Cycle Arrest (AID 2282905); details: imaging, actives raise or lower the signal;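 further: cell cycle arrest scored as ratio of 2N to 4N nuclear DNA content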
Procedure, shortened: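 HepG2, 24 hr dosing, 10-pt 0.39–200 uM in duplicate, 0.5% DMSO. Fixed 3.7% formaldehyde, permeabilized 0.5% Triton X-100, Hoechst 33342 2 ug/mL. Imaged 20x; nuclear DNA content quantified; bidirectional fit vs DMSO.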

[3] = APR_HepG2_NuclearSize_24hr: Apredica 24-hour HepG2 Assay for Nuclear Size (AID 2282907); details: high-content imaging, actives raise or lower the signal
Procedure, shortened: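 HepG2, 24 hr dosing, 10-pt 0.39–200 uM, duplicates, 0.5% DMSO final; 3.7% formaldehyde fix, 0.5% Triton X-100; Hoechst 33342 nuclear stain; ArrayScan HCS, Cell Cycle analysis → nuclear size; bidirectional fit vs DMSO.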

[4] = APR_HepG2_CellLoss_24hr: Apredica 24-hour HepG2 Assay for Cell Loss (AID 2282908); details: high-content imaging;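 on AC50: fit in both directions so a hit may be cell loss or gain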
Procedure, shortened: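 10-pt dose, 0.39–200 uM, n=2/plate; DMSO 0.5% v/v final as negative control. Fix 3.7% formaldehyde 30 min RT, permeabilize 0.5% Triton X-100, stain Hoechst 33342 2 ug/mL, image 20x. Nuclear count, bidirectional fit vs DMSO.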

[5] = APR_HepG2_MicrotubuleCSK_24hr: Apredica 24-hour HepG2 Assay for Microtubule CSK Stabilty (AID 2282909); details: HepG2 microtubule cytoskeleton imaging, actives raise or lower the signal
Procedure, shortened: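 Human liver HepG2, 24 h dosing, 0.39–200 uM ×10 conc, dup, 0.5% DMSO. 3.7% formaldehyde fix, 0.5% Triton perm, anti-alpha-tubulin (1:200)/Cy5 secondary + Hoechst. HCS imaging, 6 fields/well; gain/loss fit vs DMSO.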

[6] = APR_HepG2_MitoticArrest_24hr: Apredica 24-hour HepG2 Assay for Mitotic Arrest (AID 2282910); details: high-content imaging, actives raise or lower the signal
Procedure, shortened: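 HepG2 human liver cells were exposed to compounds at 0.39–200 uM (10 concentrations, duplicate) in 0.5% v/v DMSO for 24 hr, then fixed and immunostained for phospho-histone H3 with Hoechst 33342. Mitotic arrest came from HCS fluorescent imaging, fitted bidirectionally against DMSO.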

[7] = APR_HepG2_MitoMembPot_24hr: Apredica 24-hour HepG2 Assay for Mitochondrial Membrane Potential (AID 2282911); details: imaging, actives raise or lower the signal
Procedure, shortened: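 Human hepatoma HepG2 cultures received ten compound concentrations up to 200 uM for 24 hr. Membrane-potential dye signal, captured by automated fluorescence microscopy, was scored for gain or loss against DMSO controls.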

[8] = APR_HepG2_MitoMass_24hr: Apredica 24-hour HepG2 Assay for Mitochondrial Mass (AID 2282912); details: high-content imaging, actives raise or lower the signal
Procedure, shortened: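 Mitochondrial mass is read as MitoTracker Red fluorescence intensity from automated imaging, with bidirectional curve fitting relative to DMSO. HepG2 cells received compound (0.39–200 uM, 0.5% DMSO final) for 24 hr and were dye-loaded (250 nM, 30 min) before formaldehyde fixation.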

[9] = APR_HepG2_p53Act_24hr: Apredica 24-hour HepG2 Assay for p53 Activation (AID 2282913); details: high-content imaging, actives raise or lower the signal;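 further: p53 protein immunofluorescence averaged per cell in HepG2 with Hoechst nuclei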
Procedure, shortened: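 Automated fluorescence imaging quantifies p53 immunostaining in HepG2 cells after a 24 hr exposure (0.39–200 uM, duplicate, 0.5% DMSO). Nuclei are located by Hoechst 33342 staining.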

[10] = APR_HepG2_CellCycleArrest_72hr: Apredica 72-hour HepG2 Assay for Cell Cycle Arrest (AID 2282914); details: high-content imaging, actives raise or lower the signal
Procedure, shortened: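 Cell cycle arrest in HepG2 was scored from nuclear DNA content after 72 hr compound treatment (0.39–200 uM). Activity, either gain or loss, was fitted against the DMSO baseline.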

[11] = APR_HepG2_CellLoss_72hr: Apredica 72-hour HepG2 Assay for Cell Loss (AID 2282915); details: high-content imaging
Procedure, shortened: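 HepG2 cells were exposed for 72 hr to compounds at 0.39–200 uM (ten concentrations, duplicate) in 0.5% v/v final DMSO. Nuclei were stained with Hoechst 33342 after 3.7% formaldehyde fixation, imaged at 20x, and counted; fits bidirectional versus DMSO.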

[12] = APR_HepG2_P-H2AX_72hr: Apredica 72-hour HepG2 Assay for H2AX Phosphorylation (AID 2282916); details: imaging, actives raise or lower the signal;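 further: phospho-histone H2A.x immunostain intensity per cell marking DNA damage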
Procedure, shortened: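 HepG2; cpd 0.39–200 uM ×10 conc, duplicates; 0.5% DMSO; 72 hr. Fix 3.7% formaldehyde 30 min RT, 0.5% Triton X-100 10 min. Anti-phospho-H2A.x 1:200 + Hoechst 2 ug/mL, 60 min RT; ArrayScan imaging.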

[13] = APR_HepG2_MitoMembPot_72hr: Apredica 72-hour HepG2 Assay for Mitochondrial Membrane Potential (AID 2282917); details: imaging, actives raise or lower the signal
Procedure, shortened: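 HepG2 cells exposed 72 h to compounds at 0.39–200 uM (0.5% v/v DMSO, duplicates); MitoTracker Red CMXRos 250 nM loaded 30 min before 3.7% formaldehyde fixation, imaged by HCS fluorescence. Bidirectional fit versus DMSO.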

[14] = APR_HepG2_MitoticArrest_72hr: Apredica 72-hour HepG2 Assay for Mitotic Arrest (AID 2282918); details: high-content imaging, actives raise or lower the signal
Procedure, shortened: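 Mitotic arrest in HepG2 is scored from phospho-histone H3 staining after 72 hr dosing across 0.39–200 uM, with DMSO at 0.5% v/v. Nuclei are identified by Hoechst 33342 and fluorescence intensity is quantified per cell.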

[15] = APR_HepG2_MicrotubuleCSK_72hr: Apredica 72-hour HepG2 Assay for Microtubule CSK Stabilty (AID 2282919); details: HepG2 microtubule cytoskeleton, high-content imaging, actives raise or lower the signal
Procedure, shortened: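 HepG2 human liver cells were dosed for 72 h at ten concentrations from 0.39 to 200 uM in duplicate (0.5% v/v DMSO final). Fixed, permeabilized cells were immunostained for alpha-tubulin (Cy5) with a Hoechst counterstain and imaged at 20x.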

[16] = APR_HepG2_P-H2AX_24hr: Apredica 24-hour HepG2 Assay for H2AX Phosphorylation (AID 2282920); details: high-content imaging, actives raise or lower the signal
Procedure, shortened: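 Signal comes from a FITC-labeled secondary detecting phospho-histone H2A.x in fixed HepG2 cells, quantified by automated imaging at 20x. Dosing ran 24 hr across 0.39–200 uM with 0.5% v/v DMSO.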

[17] = APR_HepG2_StressKinase_72hr: Apredica 72-hour HepG2 Assay for Stress Kinase (AID 2282921); details: HepG2 stress kinase (phospho-c-Jun) imaging, actives raise or lower the signal
Procedure, shortened: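 Dose 0.39–200 uM (10 pts, duplicate), 0.5% DMSO; 72 h; fix 3.7% formaldehyde 30 min RT; Triton permeabilize; anti-phospho-c-Jun/Cy3 + Hoechst 60 min RT; image 20x; fit gain/loss vs DMSO.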

[18] = APR_HepG2_StressKinase_24hr: Apredica 24-hour HepG2 Assay for Stress Kinase (AID 2282922); details: HepG2 stress kinase (phospho-c-Jun) imaging, actives raise or lower the signal
Procedure, shortened: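 HepG2 cells exposed 24 hr to compound at 0.39–200 uM (10 concentrations, duplicate), 0.5% v/v DMSO final. Fixed in 3.7% formaldehyde, permeabilized with Triton X-100, immunolabeled for phospho-c-Jun with Hoechst 33342; HCS fluorescence imaging, bidirectional fit versus DMSO.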

[19] = APR_HepG2_p53Act_72hr: Apredica 72-hour HepG2 Assay for p53 Activation (AID 2282923); details: high-content imaging, actives raise or lower the signal;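 further: average cellular p53 protein immunofluorescence intensity in HepG2 cells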
Procedure, shortened: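 10-pt conc. 0.39–200 uM, duplicate, 0.5% DMSO; 72 hr exposure; 3.7% formaldehyde fix, 0.5% Triton perm; sheep anti-p53/Cy5 + Hoechst; ArrayScan 20x, 6 images/well; gain/loss fit vs DMSO.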

[20] = APR_HepG2_MitoMass_72hr: Apredica 72-hour HepG2 Assay for Mitochondrial Mass (AID 2282924); details: high-content imaging, actives raise or lower the signal;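 further: MitoTracker Red CMXRos stain intensity per cell imaged as mitochondrial mass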
Procedure, shortened: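 HepG2 cells were exposed for 72 hr to compounds at 0.39–200 uM (ten concentrations, duplicate, 0.5% v/v DMSO final). Live cells were stained with 250 nM MitoTracker Red CMXRos for 30 min, then fixed in 3.7% formaldehyde and imaged by HCS fluorescence.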

Measured: AC50

CCCCCCCCCCCCCCCCOS(=O)(=O)O
inactive: all assays above

O=S(=O)(O)CCC(F)(F)C(F)(F)C(F)(F)C(F)(F)C(F)(F)C(F)(F)F
inactive: [1]

S=P(N1CC1)(N1CC1)N1CC1
inactive: [1]

FC(F)C(F)(F)COCC1CO1 (centres undefined)
inactive: [1]

NNC(=O)c1ccncc1
not listed: [13] | [14] | [15] | [20]
inactive: all other assays above

O=C(Cl)C(F)(F)C(F)(F)C(F)(F)C(=O)Cl
inactive: [1]

O=C(O)CO
inactive: [1]

OCCNCCO
not listed: [9] | [19]
inactive: all other assays above

c1ccc2ncccc2c1
not listed: [7]
inactive: all other assays above

OCc1ccccc1
not listed: [9] | [19]
inactive: all other assays above

O=C(O)[C@H](O)[C@@H](O)C(=O)O
not listed: [9] | [19]
inactive: all other assays above

CCOc1ccc2[nH]cc(C(=O)NCc3ccccc3)c(=O)c2n1
active: [1] 69 µM | [6] 104 µM | [11] 106 µM | [12] 105 µM | [14] 109 µM
not listed: [9] | [19]
inactive: all other assays above

OCCOCCOCCO
not listed: [7]
inactive: all other assays above

CCCCCCCC/C=C\CCCCCCCC(=O)OC[C@@H](O)[C@H]1OC[C@H](O)[C@H]1O
not listed: [7]
inactive: all other assays above

O=C(O)c1cccc(C(=O)O)c1
not listed: [9] | [13] | [14] | [15] | [19] | [20]
inactive: all other assays above

O=S(=O)(O)c1ccc(N=Nc2c(O)ccc3cc(S(=O)(=O)O)ccc23)cc1
not listed: [9] | [19]
inactive: all other assays above

Cc1nc(-c2ccccn2)ncc1C(=O)Nn1cc(C)c2cc(F)ccc21
active: [2] 99.5 µM | [4] 88.7 µM | [6] 101 µM | [7] 100 µM | [8] 108 µM | [10] 162 µM | [11] 55.3 µM | [14] 72.2 µM
not listed: [9] | [19]
inactive: all other assays above

CCc1cccc(CC)c1N
not listed: [7]
inactive: all other assays above
